This is part of a sample that, as a whole, favours compounds with a hit. Of some 83,000 tested, about 20% had one in any assay.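 Assay: single dose, 48 h. Readout: percent growth (0 = no net growth; negative = cell death). Active: <10.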 Unmarked numbers belong to inactive results. Calls of active or inactive are those of the source.
What was measured:
Assay in all cases: NCI-60 one-dose screen, 48 h (100 = growth as untreated, 0 = no growth, -100 = all killed)
[1] = system: NCI-H23 lung; settings: 10 µM unless noted
[2] = system: NCI-H226 lung; settings: 10 µM unless noted
[3] = system: NCI-H322M lung; settings: 10 µM unless noted
[4] = system: NCI-H460 lung; settings: 10 µM unless noted
[5] = system: HOP-92 NSCLC; settings: 10 µM
[6] = system: NCI-H522 lung; settings: 10 µM
[7] = system: A549/ATCC NSCLC; settings: 10 µM unless noted
[8] = system: 786-0 renal; settings: 10 µM unless noted

Row | SMILES | growth [1] | growth [2] | growth [3] | growth [4] | growth [5] | growth [6] | growth [7] | growth [8]
1 | COc1cccc2c1nc1cccc(OC)c1[n+]2[O-] | 9.62% (active) | 71.2% | 78.6% | 14.1% | 31.4% | 20.2% | 36.8% | 32.5%
2 | COC(=O)Nc1nc2ccc(C(=O)c3ccccc3N(C)C3COC3)cc2[nH]1 | 54.4% | 49.6% | 49.5% | 13.5% | 41.1% | 13.1% | 42.4% | 34.4%
3 | CCC(CCCN1C(=O)c2ccccc2C1=O)Nc1cc(OC)cc2c(C)ccnc12 (configuration not stated) | 117% | 88.2% | 104% | 114% | 72.4% | 91.8% | 103% | 95.9%
4 | CCOC(=O)c1c(C)oc2ncnc(Nc3ccc(NC(=O)Nc4cccc(Cl)c4)cc3)c12 | 64.1% | 54.8% | 83.6% | 67.2% | 50.7% | 57.2% | 32.3% | 79.1%
5 | O=C(NCCNCCO)c1cc([N+](=O)[O-])cc([N+](=O)[O-])c1O | 103% | 97.7% | 103% | 104% | 93.9% | 91.9% | 100% | 104%
6 | COC(c1ccccc1)C(Br)C(=O)c1ccccc1 (configuration not stated) | 109% | 92.5% | 96.2% | 127% | 71.1% | 74.9% | 95.3% | 92.2%
7 | CCOC(=O)c1cc(C(=O)c2ccc(Br)cc2)n2cc(C)cc(C)c12 | 95.2% | 87.2% | 96.7% | 95.9% | 77.9% | 77.3% | 75.7% | 96.3%
8 | COc1cc(Cn2ccc3c2-c2oncc2CC3)cc(OC)c1 | 30.1% | 67.4% | 33.2% | 7.4% (active) | 57.5% | 29.3% | 36% | 50.9%
9 | COc1cc(-c2cc3cnccc3c3nc(N)c4ccncc4c23)cc(OC)c1OC | 64.3% | 56.1% | 58.7% | 54.9% | -0.882% (active) | 57.1% | 42.5% | 24.8%
10 | CC(=O)NNC(=O)c1sc(NC(C)=O)nc1C | 98.2% | 93.1% | 121% | 108% | 57.4% | 139% | 104% | 122%
11 | CC(C)OC(=O)[C@H](C)N[P@@](=O)(OC[C@@]1(C)O[C@@H](n2cc(F)c(N)nc2=O)C[C@@H]1O[P@](=O)(N[C@@H](C)C(=O)OC(C)C)Oc1ccccc1)Oc1ccccc1 | 94.4% | 96.4% | 102% | 28.7% | 85.1% | 85.6% | 92.2% | 104%
12 | Nc1nc2c(c3cnccc13)C(c1cccc(Br)c1)Cc1cnccc1-2 (configuration not stated) | -0.611% (active) | 25.5% | 31.5% | 4.41% (active) | 15.6% | 3.33% (active) | 13.2% | 14.1%
13 | N=C(N)c1ccc(-c2ccc(-c3cc(Cl)cc(Cl)c3)s2)cc1 | -77.4% (active) | -64.7% (active) | -84.4% (active) | -81.1% (active) | -77.1% (active) | -41.2% (active) | -50.8% (active) | -73.3% (active)
14 | Nc1ccc(S(=O)(=O)c2ccc(NO)cc2)cc1 | 100% | 118% | 116% | 111% | 108% | 79.4% | 105% | 99.1%
15 | COc1cc(-c2c3c(cn2CCN2CCCCC2)-c2oncc2CC3)cc(OC)c1OC | 98.6% | 90.2% | 110% | 101% | 81.8% | 90.9% | 101% | 105%
16 | CC[C@H](Nc1ncnc2nc[nH]c12)c1nc2cccc(NCc3ccc(C(=O)NO)nc3)c2c(=O)n1-c1ccccc1 | 41.1% | 66.7% | 77.7% | 24.6% | 23.2% | 22.9% | 68.2% | 59.1%
17 | O=c1c(N=Nc2nccs2)c(-c2ccccc2)[nH]n1-c1nc(-c2ccccc2)cs1 | 36.3% | 56.2% | 24.5% | 22.5% | -8.96% (active) | 20.9% | 36.3% | 43.7%
18 | COc1nc(OC)nc(-c2cc(C(=O)c3ccc(Br)cc3)n3cc(C)cc(C)c23)n1 | 48.1% | 34.3% | 81.8% | 34.8% | 33.9% | 57.7% | 51.3% | 12%
19 | Nc1nc2c(c3cnccc13)C(c1cccc(Cl)c1)Cc1cnccc1-2 (configuration not stated) | 0.544% (active) | 17.2% | 40.1% | 2.15% (active) | 33.1% | 7.88% (active) | 13.6% | 19.6%
20 | CC1(C)NCCC[C@]2(C)[C@H]3CC=C4[C@@H]5C[C@](C)(COC(=O)c6ccccc6C(=O)O)CC[C@]5(C)CC[C@@]4(C)[C@]3(C)CC[C@@H]12 | 66.9% | 86.5% | 91% | 29.7% | 54.9% | 79% | 56.7% | 65.2%
21 | COc1cc2ncnc(-n3ncc4cc(NC(=O)Nc5ccccc5)ccc43)c2cc1OC | 3.14% (active) | -13.9% (active) | 30.9% | 26.8% | -20.3% (active) | 19.9% | 24.1% | 28%
22 | O=C(Nc1ccccc1)Nc1ccc(Nc2ncnc3sc4c(c23)CCCC4)cc1 | 100% | 89.9% | 106% | 104% | 101% | 93% | 73.9% | 110%
23 | Cc1nnc(/N=C2\NC(=O)/C(=C/C=C/c3ccccc3)S2)s1 | 55.2% | 78% | 72.8% | 24.5% | 56.9% | 1.52% (active) | 39.8% | 66.9%
24 | CCOC(=O)c1c(C)oc2ncnc(Nc3ccc(NC(=O)Nc4ccc(CC)cc4)cc3)c12 | 90.7% | 104% | 102% | 106% | 94.3% | 83.5% | 89.2% | 99.8%
25 | COC(=O)/C=C/c1cc(O)c2oc(-c3ccc(O)c(O)c3)c(C(=O)OC)c2c1 | 30.4% | 18.2% | 48.7% | 29.1% | 56.1% | -0.902% (active) | 57.2% | 44.2%
26 | CC(=O)Nc1nc(C)c(C(=O)N/N=C/c2cccs2)s1 | 103% | 86.9% | 111% | 102% | 42.6% | 94.8% | 101% | 94.3%
27 | CCS(=O)(=O)OCCO[C@H]1Cc2cc3ccc(=O)oc3cc2OC1(C)C | 105% | 98.4% | 111% | 105% | 103% | 89.1% | 97.3% | 106%
28 | COc1ccc(-n2nnnc2-c2cn[nH]c2C(F)(F)F)cc1 | 128% | 91% | 105% | 110% | 91.8% | 79.3% | 104% | 106%
29 | O=C1/C(=C\c2cn(-c3nc(N4CCOCC4)nc(N4CCOCC4)n3)c3ccccc23)c2ccccc2N1c1c(Cl)cccc1Cl | 79.7% | 60.1% | 28.2% | 40.8% | 3.38% (active) | 75.3% | 68.4% | 29.5%

— PubChem BioAssay (NCI)
